# From PubChem BioAssay (NCATS)
# Records with an inconclusive call do not appear. The source made the active and inactive calls. Calls come from the whole dose curve; as a rule, active = well fitted curve in the direction sought with a large enough effect; inconclusive = small, poorly fitted or top-dose-only effect, or another doubt; inactive = no such curve, though single readings can be large; an effect the other way counts as inactive or inconclusive. Numbered stars: 1 amine (or outer) side, 2 acyl side, 3 side chain; on linkers, the order of the positions; unused ones are H or OH. Square brackets hold non-standard residues; d marks the D form. Peptide text beside a SMILES is read from it. X10 = O=C(C(CC(O)CO)O[*:1])[*:2]; NMeV = CN[CH](C(=O)O)C(C)C; NMeA = CN[CH](C)C(=O)O; βAla = NCCC(=O)O
# Target: Cellular tumor antigen p53 (Homo sapiens) (UniProt P04637)
# Sequence (P04637 whole entry, looked up): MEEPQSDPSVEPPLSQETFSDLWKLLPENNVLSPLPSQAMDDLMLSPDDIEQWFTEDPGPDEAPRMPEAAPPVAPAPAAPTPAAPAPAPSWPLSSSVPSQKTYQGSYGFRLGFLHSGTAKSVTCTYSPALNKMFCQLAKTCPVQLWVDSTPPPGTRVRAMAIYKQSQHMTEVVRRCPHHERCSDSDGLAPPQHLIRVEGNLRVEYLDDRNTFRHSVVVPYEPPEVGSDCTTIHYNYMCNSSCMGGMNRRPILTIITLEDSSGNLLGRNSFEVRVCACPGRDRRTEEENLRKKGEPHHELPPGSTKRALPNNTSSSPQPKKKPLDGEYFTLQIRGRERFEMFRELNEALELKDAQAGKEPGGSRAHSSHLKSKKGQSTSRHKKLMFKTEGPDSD
# Assay: Primary qHTS for small molecule compounds that upregulate eGFP-tagged delta133p53alpha (in N-terminal) cells. (AID 2060322);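 note: cells pre-induced with doxycycline then dosed without doxycycline; 0% = DMSO vehicle and 100% = reference activator; nearly all actives have a fitted effect of over 75% in size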
# Conditions: NCI-H358 eGFP-delta133p53alpha fluorescence, 24 h; activation: hits give high values
# Procedure, shortened: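 NCI-H358 cells pre-induced 24 h with 10 ng/ml doxycycline for eGFP-delta133p53alpha, plated dox-free and exposed 24 h at 37C to titrated compounds. Fixed, Hoechst-stained; gated GFP peak intensity by laser scanning cytometry, normalized to DMSO (0%) and 57.5 uM 5-azacytidine (100%).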
row,Compound,activation
1,Cn1cc(S(C)=O)c(=O)c2ccc(F)cc21 (stereo unspecified),-7.53% (inactive)
2,Cn1nc(C(C)(C)C)cc1C(=O)N[C@@H](Cc1cccc(Cl)c1)C(=O)NCC#N,-7% (inactive)
3,C[C@@H]1O[C@@H](O[C@H]2[C@@H]3C=CO[C@@H](O[C@@H]4O[C@H](CO)[C@@H](O)[C@H](O)[C@H]4O)[C@@H]3[C@@]3(CO)O[C@@H]23)[C@H](OC(=O)/C=C/c2ccc(O)cc2)[C@H](O)[C@H]1O,6.87% (inactive)
4,C[C@H](N)C(=O)N[C@@H](Cc1ccc(O)cc1)C(=O)N1CCC[C@H]1C(=O)NCC(=O)N[C@@H](CCCCN)C(=O)N[C@@H](Cc1ccccc1)C(N)=O,-5.67% (inactive)
5,CC1(C)CC[C@]2(C(=O)O[C@@H]3O[C@H](CO)[C@@H](O)[C@H](O)[C@H]3O)CC[C@]3(C)C(=CCC4[C@@]5(C)C[C@@H](O)[C@H](O)[C@@](C)(CO)C5CC[C@]43C)C2C1 (stereo partly specified),8.4% (inactive)
6,COC(=O)C1=COC(OC2OC(CO)C(O)C(O)C2O)C2C(C)C(OC(C)=O)C(OC(=O)c3ccccc3)C12 (stereo unspecified),-6.87% (inactive)

# Target: Aldehyde dehydrogenase, mitochondrial (Homo sapiens) (UniProt P05091)
# Assay: qHTS for Inhibitors of the Aldehyde Dehydrogenase Family (ALDH2) Primary screen (AID 2061308);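 note: plate controls were vehicle for no effect and reference inhibitor for full effect; nearly all actives have a fitted effect of over 55% in size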
# Conditions: ALDH2 enzyme inhibition qHTS, 1536-well; series mostly up to 56 µM; activity change, negative = inhibition: at the top concentration
row,Compound,"activity change, negative = inhibition"
1,CC1OC(OC2C(OC(=O)[C@]34CCC(C)(C)C[C@H]3C3=CCC5[C@@]6(C)CC[C@H](OC7OC(C(=O)O)C(O)C(O)C7O)C(C)(C)C6CC[C@@]5(C)[C@]3(C)CC4O)OC(CO)C2O)C(O)C(O)C1OC1OCC(O)C(O)C1O (stereo partly specified),2.53% [at 16.9 µM] (inactive)
2,CC1(C)C2CC=C(COC3OC(COC4OCC(O)(CO)C4O)C(O)C(O)C3O)C1C2 (stereo unspecified),11.1% [at 28 µM] (inactive)
3,COC(=O)C1=CO[C@@H](O[C@@H]2O[C@H](CO)[C@@H](O)[C@H](O)[C@H]2O)[C@@H]2C(C)CC(=O)[C@]12O (stereo partly specified),-3.22% [at 28 µM] (inactive)
4,COc1ccc(S(=O)(=O)n2cnc3cc(C)c(C)cc32)cc1,-11.4% (inactive)
5,CC1(C)SC2C(NC(=O)[C@H](C(=O)O)c3ccsc3)C(=O)N2C1C(=O)O (stereo partly specified),2.77% (inactive)
6,O=C(O)/C=C/c1ccc(-c2ccc(O)c(C34CC5CC(CC(C5)C3)C4)c2)cc1,4.1% (inactive)
7,C=C1CCC2C(C)(C(=O)O)CC(O)CC2(C)C1CC/C(C)=C/C(=O)O (stereo unspecified),-10.9% (inactive)
8,COC(=O)c1cc(CN2CCN(C(=N)N)CC2)cc(C(=O)N2CCN(C(=O)c3ccc(C(=N)N)cc3)CC2)c1,-6.82% (inactive)
9,CC1(C)CCCC2(C)C1CC(=O)C13CC(CCC12)C(O)(CO)C3 (stereo unspecified),-10.8% (inactive)
10,CCC(C)/C=C(C)/C=C/C1=CC2=C(Cl)C(=O)C(C)(OC(C)=O)C(=O)C2=CN1C(CC(=O)O)C(=O)O (stereo unspecified),-19.5% [at 28 µM] (inactive)
11,CCC(=O)O[C@]1(C(=O)CCl)[C@@H](C)C[C@H]2[C@@H]3C[C@H](F)C4=CC(=O)C=C[C@]4(C)[C@@]3(F)[C@@H](O)C[C@@]21C,3.99% (inactive)
12,C/C=C(/COC(=O)/C(C)=C/C)C(=O)OC(CC)c1ccc(OC)c(OC)c1 (stereo unspecified),-9.46% (inactive)
13,CC(C)(OC1OC(CO)C(O)C(O)C1O)C1CCC(O)(CO)C2CC(O)C(C)(O)C2C1 (stereo unspecified),-1.63% [at 28 µM] (inactive)
14,C[C@@H]1CC[C@]2(C(=O)O[C@@H]3O[C@H](CO)[C@@H](O)[C@H](O)[C@H]3O)CC[C@]3(C)C(=CCC4[C@@]5(C)C[C@@H](O)[C@H](O)C(C)(C)C5CC[C@]43C)C2[C@]1(C)O (stereo partly specified),-1.41% [at 16.9 µM] (inactive)
15,C/C=C/C=C/C(O)=C1\C(O)=C(C)C(=O)[C@@]2(C)OC(=O)[C@@](C)(NC(=O)/C=C/C(=O)O)[C@@H]12,-19.6% [at 28 µM] (inactive)
16,COc1cc(O)c2c(c1)C1=C[C@H](O)[C@@H](O)C[C@]1(C)OC2=O,-1.29% (inactive)
17,C=C(C)C1CC[C@]2(C(=O)O)CC[C@]3(C(=O)O)[C@H](CCC4[C@@]5(C)CC[C@H](O)C(C)(C)C5CC[C@]43C)C12 (stereo partly specified),-9.06% [at 28 µM] (inactive)
18,Cc1cccc(C)c1-n1c(=O)c2cnc(Nc3ccc(N4CCN(C)CC4)cc3)nc2n2c3ccccc3nc12,33.4% (inactive)
19,C=C1C(=O)O[C@@H]2/C=C(\C)C(=O)/C=C/[C@](C)(O)C[C@@H](OC(=O)C(C)C)[C@@H]12,13.8% (inactive)
20,COc1c(C)c(OCC=C(C)C)cc2c1CNC2=O,3.79% (inactive)

row,Compound,"activity change, negative = inhibition"
1,CC(/C=C/C1=CC2=CC(=O)C(C)(O)C(O)C2=CO1)=C\C(C)CCO (stereo unspecified),-7.46% (inactive)
2,Fc1cccc(CN(C2=NCCN2)c2c(Cl)cccc2Cl)c1,4.16% (inactive)
3,CCC(C)C1NC(=O)C2CCCN2C(=O)C(CC(O)CO)OC(=O)CCNC(=O)C(C)N(C)C(=O)C(C(C)C)N(C)C1=O (stereo unspecified) (cyclo([X10]PI[NMeV][NMeA][βAla]); configuration not given here),0.144% [at 16.9 µM] (inactive)
4,O=C(O)c1ccc(O)c2ncc(N3CCCN(CCc4cccc5ccccc45)CC3)cc12,12.4% (inactive)
5,C[C@@H]1O[C@@H](O[C@H]2[C@H](OC(=O)[C@]34CCC(C)(C)C[C@H]3C3=CCC5[C@@]6(C)CC[C@H](O[C@@H]7O[C@H](CO[C@@H]8OC[C@H](O)[C@H](O)[C@H]8O)[C@@H](O)[C@H](O)[C@H]7O)C(C)(C)C6CC[C@@]5(C)[C@]3(C)C[C@H]4O)OC[C@@H](O)[C@@H]2O)[C@H](O)[C@H](O)[C@H]1O[C@@H]1OC[C@H](O)[C@H](O[C@@H]2OC[C@@H](O)[C@H](O)[C@H]2O)[C@H]1O (stereo partly specified),2.19% [at 11.2 µM] (inactive)
6,CC(=O)O[C@@H]1[C@H](O[C@@H]2OC[C@](O)(CO)[C@H]2O)[C@@H](O[C@@H]2O[C@@H](C)[C@H](O)[C@@H](O[C@@H]3O[C@H](CO)[C@@H](O)[C@H](O)[C@H]3O)[C@H]2O)[C@H](OC(=O)[C@]23CCC(C)(C)C[C@H]2C2=CCC4[C@@]5(C)C[C@H](O)[C@H](O[C@@H]6O[C@H](C(=O)O)[C@@H](O)[C@H](O)[C@H]6O)[C@@](C)(C(=O)O)C5CC[C@@]4(C)[C@]2(C)CC3)O[C@@H]1C (stereo partly specified),3.67% [at 11.2 µM] (inactive)
7,CC1(O)CC(O)C2(O)C=COC(O[C@@H]3O[C@H](CO)[C@@H](O)[C@H](O)[C@H]3O)C12 (stereo partly specified),0.711% (inactive)
8,CC(=O)O[C@@H]1[C@@H](O)[C@H](O[C@@H]2[C@@H](O)[C@@H](O)[C@H](O[C@H]3[C@H](O[C@H]4[C@H](O[C@H]5CC[C@@]6(C)C(CC[C@]7(C)C6CC=C6[C@@H]8CC(C)(C)CC[C@]8(C(=O)O)CC[C@]67C)[C@]5(C)CO)O[C@H](CO)[C@@H](O)[C@@H]4O)OC[C@@H](O)[C@@H]3O)O[C@H]2C)OC[C@H]1O (stereo partly specified),15.2% [at 16.9 µM] (inactive)
9,C/C(=C\CCC(C)CCO)C(=O)OC[C@H]1O[C@@H](O[C@@H]2OC=C(C(=O)O)[C@H]3CC[C@](C)(O)[C@@H]23)C(O)[C@@H](O)C1O (stereo partly specified),-22.6% [at 28 µM] (inactive)
10,Cc1ncc(CCCN(C)C)cc1Nc1ncc2c(n1)-c1ccc(C(F)(F)F)cc1NC(=S)C2,4.73% (inactive)
11,OC[C@H]1O[C@@H](OCCc2ccccc2)[C@H](O[C@@H]2OC[C@@H](O)[C@H](O)[C@H]2O)[C@@H](O)[C@@H]1O,-1.72% [at 28 µM] (inactive)
12,CC(C)=CCC/C(C)=C/CC/C(C)=C/CC[C@]1(C)CCc2cc(O)cc(C)c2O1,-4.09% [at 28 µM] (inactive)
13,O=C1Nc2ccc(O)cc2O[C@H]1O[C@@H]1O[C@H](CO)[C@@H](O)[C@H](O)[C@H]1O,0.138% (inactive)
14,C[C@]1(O)CC[C@@H]2C(C(=O)O)=CO[C@@H](O[C@@H]3O[C@H](COC(=O)/C=C/c4ccc(O)c(O)c4)[C@@H](O)[C@H](O)[C@H]3O)[C@@H]21,-3.61% [at 28 µM] (inactive)
15,Cn1cc(S(C)=O)c(=O)c2ccc(F)cc21 (stereo unspecified),2.08% (inactive)
16,Cn1nc(C(C)(C)C)cc1C(=O)N[C@@H](Cc1cccc(Cl)c1)C(=O)NCC#N,-1.9% (inactive)
17,C[C@@H]1O[C@@H](O[C@H]2[C@@H]3C=CO[C@@H](O[C@@H]4O[C@H](CO)[C@@H](O)[C@H](O)[C@H]4O)[C@@H]3[C@@]3(CO)O[C@@H]23)[C@H](OC(=O)/C=C/c2ccc(O)cc2)[C@H](O)[C@H]1O,7.45% [at 16.9 µM] (inactive)
18,C[C@H](N)C(=O)N[C@@H](Cc1ccc(O)cc1)C(=O)N1CCC[C@H]1C(=O)NCC(=O)N[C@@H](CCCCN)C(=O)N[C@@H](Cc1ccccc1)C(N)=O,4.44% [at 11.2 µM] (inactive)
19,CC1(C)CC[C@]2(C(=O)O[C@@H]3O[C@H](CO)[C@@H](O)[C@H](O)[C@H]3O)CC[C@]3(C)C(=CCC4[C@@]5(C)C[C@@H](O)[C@H](O)[C@@](C)(CO)C5CC[C@]43C)C2C1 (stereo partly specified),10.4% [at 16.9 µM] (inactive)
20,COC(=O)C1=COC(OC2OC(CO)C(O)C(O)C2O)C2C(C)C(OC(C)=O)C(OC(=O)c3ccccc3)C12 (stereo unspecified),-5.95% [at 28 µM] (inactive)
